We go through five compounds from PubChem BioAssay AID2429 (National Center for Advancing Translational Sciences (NCATS), 2010).

This is one part of the list. Active and inactive are the calls of the source. Calls come from the whole dose curve.

Sequence of 15-hydroxyprostaglandin dehydrogenase [NAD(+)] (Homo sapiens) (P15428 whole entry, looked up): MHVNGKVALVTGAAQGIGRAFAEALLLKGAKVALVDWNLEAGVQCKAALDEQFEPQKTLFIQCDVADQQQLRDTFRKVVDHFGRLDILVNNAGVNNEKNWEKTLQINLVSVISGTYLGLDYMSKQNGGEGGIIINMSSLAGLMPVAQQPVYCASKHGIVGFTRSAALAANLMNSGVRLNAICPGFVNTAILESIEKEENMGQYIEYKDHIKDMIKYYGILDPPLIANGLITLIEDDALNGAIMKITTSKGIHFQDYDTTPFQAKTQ

This test concerns the target 15-hydroxyprostaglandin dehydrogenase [NAD(+)] (Homo sapiens) (UniProt P15428). The test is described as follows: Confirmation qHTS Assay for Inhibitors of HPGD (15-Hydroxyprostaglandin Dehydrogenase). The note with it: recombinant HPGD, NADH fluorescence, PGE2 substrate. The source says:
Assay Overview: Human 15-Hydroxyprostaglandin dehydrogenase (HPGD) catalyzes the inactivation of prostaglandin E2, and plays a major role in cancer biology by antagonizing the oncogenic potential of cyclooxygenase type 2 (COX2). Assays are available, based on absorbance/fluorescence increase of NADH with the substrate 15-OH prostaglandin E2. Inhibition of HPGD activity was screened by utilizing prostaglandin as an electron donor and NAD+ as an electron acceptor/cofactor. An increase in the fluorescence intensity due to conversion of NAD+ to NADH was used to measure the enzyme activity. This assay is a confirmation screen of primary qHTS protocol (See AID 894). References 1. Myung SJ, Rerko RM, Yan M, Platzer P, Guda K, Dotson A, Lawrence E, Dannenberg AJ, Lovgren AK, Luo G, Pretlow TP, Newman RA, Willis J, Dawson D, Markowitz SD. 15-Hydroxyprostaglandin dehydrogenase is an in vivo suppressor of colon tumorigenesis. Proc Natl Acad Sci U S A. 2006 Aug 8;103(32):12098-102. 2. Yan M, Rerko RM, Platzer P, Dawson D, Willis J, Tong M, Lawrence E, Lutterbaugh J, Lu S, Willson JK, Luo G, Hensold J, Tai HH, Wilson K, Markowitz SD. 15-Hydroxyprostaglandin dehydrogenase, a COX-2 oncogene antagonist, is a TGF-beta-induced suppressor of human gastrointestinal cancers. Proc Natl Acad Sci U S A. 2004 Dec 14;101(50):17468-73. 3. Yang L, Amann JM, Kikuchi T, Porta R, Guix M, Gonzalez A, Park KH, Billheimer D, Arteaga CL, Tai HH, Dubois R, Carbone DP, Johnson DH. Inhibition of Epidermal Growth Factor Receptor Signaling Elevates 15-Hydroxyprostaglandin Dehydrogenase in Non-Small-Cell Lung Cancer. Cancer Res. 2007 Jun 15;67(12):5587-5593. NIH Chemical Genomics Center [NCGC] Structural Genomics Consortium [SGC]
Buffer: 50 mM Tris-HCl, 0.01% Tween 20, pH 8. Enzyme Buffer: 50 mM Tris-HCl, 0.5 mM NAD+ and 0.01% Tween 20, pH 8. Reagents/Controls: Buffer in columns 3 and 4 as negative control (no enzyme). Substrate/cofactor solution: 1 mM NAD+ and 30 uM prostaglandin (Sigma, prostaglandin E2, # P5640) final concentrations dispensed throughout the plate. Enzyme: 20 nM HPGD final concentration in columns 1, 2, 5-48. Column 1 and 2 is neutral (100% activity). A titration of control inhibitor GW5074 (G6416 Sigma-Aldrich, St. Louis, MO) top concentration 10 mM in DMSO, then 1:2 dilution for a total of 16 concentrations in duplicate) was pin-transferred into column 2. Assay Steps: Three uL of enzyme were dispensed to 1536-well Greiner black solid bottom plates. Compounds and control inhibitor (23 nL) were transferred via Kalypsys PinTool. The plates were incubated for 15 min at room temperature, and then 1 uL of substrate/cofactor solution was added to start the reaction. The plates were immediately transferred to and read 5 times every 30 seconds on ViewLux High-throughput CCD imager (Perkin-Elmer) using 360 nm excitation and 450 nm emission fluorescence protocol. The fluorescence intensity difference between the last and the first time points was used to compute reaction progress.
A general note: qHTS replaces the single test concentration by a dilution series.
Regarding `Cc1ccnc(-n2sc3ccccc3c2=O)n1`, the Potency is 3.16 µM (active).

`CC1CCN(C(=O)c2ccc(CSc3ccc(Cl)cc3)cc2)CC1`: the Potency was 0.631 µM (active).

For the compound `CN(c1ccc(C(=O)N2CCc3ccccc3C2)cc1)S(C)(=O)=O`, the Potency was 14.1 µM (active). With `CC1CCN(C(=O)c2cc3nc(C4CC4)cc(C(F)(F)F)n3n2)CC1` the figure was 3.98 µM (active); with `O=C(c1ccc(CSc2ccccc2)cc1)N1CCCCCC1`, 0.224 µM (active).
